Screens: PubChem BioAssay, several laboratories
NLRP3 yeast inh: inhibitors of NALP3 inflammasome in yeast; Yeast reconstituted NLRP3/ASC/caspase-1, beta-gal luminescence, 24 h; inhibition, % at 10 µM; hit rate 0.39% among 330,000;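 active = inhibition of 50% or more; inactive = inhibition below 50%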;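 note: plate controls were induced DMSO wells for no effect and uninduced yeast grown without galactose for full effect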
tim10-1 inh: tim10-1 yeast growth inhibition. S. cerevisiae tim10-1 ts strain growth, BacTiter-Glo, 24 h. inhibition, % at 20 µM. hit rate 2.2% among 330,000;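 active = inhibition of at least 40%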;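 note: mutant grown at 25 °C; 0% = DMSO wells with yeast and 100% = wells holding no yeast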
NALP1 yeast inh: NALP1 inhibition; S. cerevisiae NALP1/ASC/caspase-1 growth, X-gal OD620, 72 h; inhibition, % at 10 µM; hit rate 0.61% among 280,000; AID 2071; in the data active = inhibition mostly above about 24%, no sharp cut-off; inactive = mostly below about 32%
tim23-1 inh: inhibits growth of tim23-1 mutant yeast | S. cerevisiae tim23-1 growth, BacTiter-Glo luminescence, 24 h | inhibition, % at 20 µM | hit rate 1.3% among 330,000;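 active = growth inhibition of the mutant yeast at or above 50%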;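 note: temperature-sensitive mutant grown at 25 °C; plate controls were DMSO-treated mutant yeast for no effect and medium wells lacking yeast for full effect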
TIM10 inh: TIM10 yeast growth inhibition. S. cerevisiae TIM10 strain growth, BacTiter-Glo luminescence, 24 h. hit rate 1.4% among 330,000. inhibition, % at 10 µM;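 active = inhibition of 40% or more at the single tested concentration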;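 note: wild-type TIM10 isogenic control strain grown at permissive 25 °C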
SKKanGAS inh: SKKanGAS growth inhibition | S. pyogenes SKKanGAS, kanamycin growth, BacTiter-Glo, 6 h | inhibition, % at 7.5 µM | hit rate 1.3% among 300,000 | AID 1662;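 active = mean replicate score, as percent of positive control median, at least 50; inconclusive = mean below 50 but one replicate at or above 50; inactive = mean and every replicate below 50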;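 note: strain carries kanamycin resistance gene driven by streptokinase promoter and grows in 40 µg/ml kanamycin; loss of luminescence reflects streptokinase promoter inhibition or plain growth inhibition; 0% = median of DMSO wells and 100% = positive control at its reference dose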
TIM10 conf: TIM10 yeast growth inhibition, confirmed; shares compounds with TIM10 inh; S. cerevisiae tim10 strain growth, BacTiter-Glo luminescence, 24 h; inhibition, % at 10 µM; hit rate 63% among 4,600;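 active = inhibition of yeast growth at or above a set limit in either of two replicates at 10 µM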;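 note: this counterscreen used the strain with wild-type TIM10; 0% = yeast with DMSO and 100% = medium wells lacking yeast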
* marks the source's active call; other numbers are inactive results; ? = inconclusive; . = not tested or not shown. Most compounds without a hit are left out; they make up all but 4.9% or so of the library.

SMILES	NLRP3 yeast inh	tim10-1 inh	NALP1 yeast inh	tim23-1 inh	TIM10 inh	SKKanGAS inh	TIM10 conf
CC(=C/C(=O)O)/C=C/c1ccc([N+](=O)[O-])cc1	.	.	12.7	.	.	.	.
Cc1[nH]n(-c2ccc([N+](=O)[O-])cc2)c(=O)c1C=NCCc1c(C)[nH]c2ccccc12	8.6	21.2	10.5	8.4	45.1*	18.3	-15.4
N/C(=N\OC(=O)c1cccc(Br)c1)c1ccccn1	30.0	33.1	15.4	46.8	59.1*	-4.1	41.9*
Cc1cccc(C)c1OCC(=O)Nc1ccc2c(c1)C(=O)NC2=O	18.3	29.0	25.2	21.4	14.3	3.3	.
Cc1nc2ccc(NS(=O)(=O)c3c(F)cccc3F)cc2s1	-3.4	9.4	.	21.6	3.6	.	.
CN(C)CC/C=C1/c2ccccc2Sc2c(O)cc(Cl)cc21	19.3	37.9	22.7	12.5	17.8	-1.9	.
CC(C)CCN1C(N(C)C)=NC[C@@H]1C	5.7	-2.1	.	10.0	-0.3	.	.
O=C1/C(=C/c2ccco2)CCc2ccccc21	1.0	20.2	37.8	31.1	0.3	5.7	.
O=[N+]([O-])c1cc(Cl)ccc1NCCNc1ncc(C(F)(F)F)cc1Cl	19.5	20.7	31.2	17.6	18.0	3.1	.
COc1ccc(-c2cc(-c3ccc(OC)c(OC)c3)n[nH]2)c(O)c1	-4.5	36.8	33.5	44.2	46.6*	-7.9	25.2
Cc1ccc(C)c(NC(=S)NCc2ccc3c(c2)OCO3)c1	9.1	25.2	11.0	3.0	40.8*	6.8	-0.2
Cc1cccc(NC(=O)CSc2nnc(-c3cc(C)n(-c4ccccc4)c3C)o2)c1C	18.0	28.0	-7.4	-4.9	33.3	23.8	.
CN(CC(=O)OCC(N)=O)S(=O)(=O)c1ccc(Cl)cc1	-6.1	8.3	-10.3	3.6	40.2*	14.0	-0.1
COc1ccc(CCNC(=O)COc2ccc(S(=O)(=O)N3CCOCC3)cc2C)cc1	13.7	17.9	8.2	20.0	4.5	0.4	.
Cc1ccc(C(=O)COC(=O)CNC(=O)Cc2ccccc2)cc1	12.2	-1.4	26.2	-4.1	11.9	-2.9	.
O=C(NCCOc1ccc(F)cc1)C1CCC(=O)N(CCN2CCOCC2)C1 (configuration not stated)	12.4	-2.7	5.5	5.2	5.6	-1.2	.
Cc1ccc(C(=O)COC(=O)c2cccc([N+](=O)[O-])c2)s1	9.9	-0.9	.	29.5	7.7	.	.
Cc1cc(-c2ccc(C)c(S(=O)(=O)N3CCN(c4ccc([N+](=O)[O-])cc4)CC3)c2)on1	-3.1	21.8	3.2	14.9	3.2	42.3	.
CCCCc1ccc(NC(=S)NCCc2ccc(F)cc2)cc1	42.7	39.0	32.0	20.3	41.8*	?	2.6
CN(Cc1ccccc1Cl)C(=O)CCNC(=O)c1ccco1	20.2	28.8	.	10.2	6.1	.	.
COc1cccc(N2CC(=O)N(NC(=O)CSc3nc(C)cc(C)c3C#N)CC2=O)c1	5.2	12.7	29.9	14.0	10.2	-4.3	.
CSc1ccc(C=NNc2ccc(S(=O)(=O)Nc3ccccc3C(=O)O)cc2[N+](=O)[O-])cc1	17.6	0.0	.	6.3	8.6	.	.
Cc1ccc(OCc2cc(C(=O)N(CCO)Cc3cccs3)no2)cc1C	9.9	20.2	23.0	6.5	-7.3	16.2	.
O=C(NC(=S)N1CCCC1)c1cccc([N+](=O)[O-])c1	18.8	11.4	0.3	-6.8	-0.6	32.4	.
Cc1cc2ccccc2n1CCNC(=O)c1ccc(Br)o1	10.2	12.2	12.1	7.9	15.2	3.1	.
SMILES	NLRP3 yeast inh	tim10-1 inh	NALP1 yeast inh	tim23-1 inh	TIM10 inh	SKKanGAS inh	TIM10 conf
Cc1occc1C(=O)Nc1sccc1C(N)=O	18.0	-3.0	17.9	37.0	17.4	-5.3	.
COc1ccc(CNC(=S)Nc2ccccc2-c2ccccc2)cc1	9.8	23.8	12.4	14.7	47.7*	5.7	30.4
CCSc1ncccc1-c1nc2ccccc2[nH]1	4.5	15.0	44.6	38.7	43.0*	-22.8	17.2
CN(Cc1ccccc1)C(=O)c1cc2ccccc2o1	27.3	17.1	8.1	23.7	4.1	-2.8	.
Cc1cc(C(=O)N/N=C/c2c(C)nn(-c3ccccc3)c2C)n[nH]1	15.6	-3.8	14.1	1.2	-9.5	-3.0	.
O=C(N/N=C/c1ccccn1)c1cc(-c2ccc3ccccc3c2)n[nH]1	11.6	26.6	14.1	39.7	60.2*	-20.6	-22.6
Cc1c([N+](=O)[O-])cc(C(=O)Oc2ccc(Br)cc2C(=S)N2CCCCC2)cc1[N+](=O)[O-]	30.7	33.8	2.8	21.5	44.0*	8.3	32.1*
O=C(NCCOc1ccccc1)c1cc(S(=O)(=O)N2CCOCC2)ccc1F	5.9	-3.5	5.3	0.8	6.6	-2.0	.
CC(C)(C)c1ccc(OCC(=O)NNC(=S)NC(=O)c2ccccc2[N+](=O)[O-])c(Br)c1	26.2	36.2	-2.7	44.6	48.7*	99.9*	43.8*
NNC(=S)Nc1ccc(C(F)(F)F)cc1Cl	17.9	31.1	20.0	38.1	43.6*	60.5*	12.3
CCCN(Cc1ccccc1)C(=S)NC(=O)c1ccccc1[N+](=O)[O-]	32.5	32.5	16.6	43.8	43.9*	17.7	40.3*
CC1/C(=N/O)CC(c2ccccc2)N(C)C1c1ccccc1 (configuration not stated)	20.4	26.8	1.1	20.2	51.6*	-2.3	55.4*
O=C(COC(=O)CC1CCCC1)Nc1ccc(Br)cc1F	15.0	-26.3	.	22.0	0.3	.	.
O=c1oc(-c2ccccc2)nc2sc3c(c12)CCC3	15.4	37.1	21.0	35.2	42.4*	3.7	24.2
CN1/C(=C\C(=S)NC(=O)c2ccccc2Cl)C(C)(C)c2ccccc21	24.2	36.1	30.7	49.7	40.3*	5.3	14.9
Cc1cc2nc(/C=C/c3cccnc3)[nH]c2cc1C	24.5	-3.8	3.1	37.5	51.2*	-3.5	68.7*
Cc1ccc2c(c1)c1nc3ccccc3nc1n2CCN1CCOCC1	21.6	15.3	1.6	5.7	48.1*	10.7	22.6
CNc1ccc(/C=C/C(=O)c2cccc3ccccc23)cc1[N+](=O)[O-]	29.2	39.4	22.7	39.1	44.6*	42.3	-8.6
CCOC(=O)c1cnc(-n2nc(C)cc2C)nc1NCc1ccccc1	23.6	35.7	-8.3	40.4	43.5*	89.3*	38.7*
O=c1c(-c2ccccc2)n[nH]c2ccccc12	21.7	-40.8	-7.8	25.9	6.7	4.3	.
Cc1cc(C)c(C(=O)C(C)OC(=O)Cn2cnc3c2c(=O)n(C)c(=O)n3C)cc1C (configuration not stated)	5.9	-16.8	.	-7.3	58.2*	-5.3	-33.4
Cc1[nH]n(-c2ccccc2)c(=O)c1C(c1ccc(C(=O)O)cc1)c1c(C)[nH]n(-c2ccccc2)c1=O	5.5	7.6	19.8	23.8	13.8	-3.2	.
